# Measured values as given in the supplement of paper PMC11732987, “Enantioselective OTUD7B fragment discovery through chemoproteomics screening and high-throughput optimisation” (Communications Chemistry, 2025).
# Values without a mark were called inactive.
# Experiments:
# Assay in all cases: log2 ratio of Biotin-Ahx-Ub-VS probe labelling (fragment/DMSO); higher = less target engagement (more negative = stronger competition), active = hit call of the paper (q ≤ 0.05, log2 ratio ≤ -1)
# Details in all cases: compound concentration: 200 uM; treatment time: 3 h
# [1] = target: T1, USP42 (UniProt Q9H9J4)
# T1 sequence (whole entry): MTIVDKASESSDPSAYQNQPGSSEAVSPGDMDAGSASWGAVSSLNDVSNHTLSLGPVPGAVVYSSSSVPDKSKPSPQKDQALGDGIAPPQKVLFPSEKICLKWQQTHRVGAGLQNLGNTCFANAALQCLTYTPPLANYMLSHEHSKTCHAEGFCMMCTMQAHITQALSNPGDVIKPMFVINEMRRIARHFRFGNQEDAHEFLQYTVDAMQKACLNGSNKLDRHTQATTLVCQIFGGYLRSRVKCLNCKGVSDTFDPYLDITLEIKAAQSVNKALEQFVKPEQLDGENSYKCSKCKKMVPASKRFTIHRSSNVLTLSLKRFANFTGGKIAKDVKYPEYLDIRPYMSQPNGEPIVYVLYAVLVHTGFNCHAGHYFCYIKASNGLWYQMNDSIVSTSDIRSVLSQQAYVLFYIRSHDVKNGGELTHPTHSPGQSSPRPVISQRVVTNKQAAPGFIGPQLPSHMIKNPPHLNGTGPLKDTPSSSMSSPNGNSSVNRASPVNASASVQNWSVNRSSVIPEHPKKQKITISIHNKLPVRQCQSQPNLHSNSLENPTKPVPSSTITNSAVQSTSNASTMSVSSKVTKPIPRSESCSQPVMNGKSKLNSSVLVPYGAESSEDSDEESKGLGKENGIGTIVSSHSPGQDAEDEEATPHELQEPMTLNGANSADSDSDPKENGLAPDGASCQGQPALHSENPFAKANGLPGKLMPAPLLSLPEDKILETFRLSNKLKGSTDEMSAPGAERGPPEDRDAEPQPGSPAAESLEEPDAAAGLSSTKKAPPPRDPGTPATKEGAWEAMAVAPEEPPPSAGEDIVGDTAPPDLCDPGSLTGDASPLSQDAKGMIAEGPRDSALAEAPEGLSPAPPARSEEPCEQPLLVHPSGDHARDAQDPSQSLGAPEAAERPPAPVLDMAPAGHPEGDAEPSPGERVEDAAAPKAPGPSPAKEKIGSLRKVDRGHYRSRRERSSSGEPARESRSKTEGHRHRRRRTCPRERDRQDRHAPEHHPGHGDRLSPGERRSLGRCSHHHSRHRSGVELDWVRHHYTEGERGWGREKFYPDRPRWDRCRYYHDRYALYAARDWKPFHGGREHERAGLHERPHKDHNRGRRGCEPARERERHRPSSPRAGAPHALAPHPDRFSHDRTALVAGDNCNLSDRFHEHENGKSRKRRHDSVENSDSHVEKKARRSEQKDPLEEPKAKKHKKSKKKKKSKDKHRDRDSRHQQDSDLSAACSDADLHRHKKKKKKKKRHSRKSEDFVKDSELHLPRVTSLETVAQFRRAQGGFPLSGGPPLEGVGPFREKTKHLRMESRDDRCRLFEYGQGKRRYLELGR
# Method in brief: (§1)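 Global-median-normalised Spectronaut label-free quantities were compared by unpaired t-test, and values are average log2 ratios of fragment over vehicle. Only proteins with ≥2 unique peptides were used. HEK293T lysate (495 µg per sample) was treated in triplicate with fragment at 200 µM or vehicle for 3 h and then with Biotin-Ahx-Ub-VS at 0.5 µM final for 1 h. Labelled DUBs were then NeutrAvidin-enriched, digested with LysC and trypsin, and run by diaPASEF LC-MS/MS.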
# [2] = target: USP46 (UniProt P62068)
# Method in brief: as §1
# [3] = target: T2, USP47 (UniProt Q96K76)
# T2 sequence (whole entry): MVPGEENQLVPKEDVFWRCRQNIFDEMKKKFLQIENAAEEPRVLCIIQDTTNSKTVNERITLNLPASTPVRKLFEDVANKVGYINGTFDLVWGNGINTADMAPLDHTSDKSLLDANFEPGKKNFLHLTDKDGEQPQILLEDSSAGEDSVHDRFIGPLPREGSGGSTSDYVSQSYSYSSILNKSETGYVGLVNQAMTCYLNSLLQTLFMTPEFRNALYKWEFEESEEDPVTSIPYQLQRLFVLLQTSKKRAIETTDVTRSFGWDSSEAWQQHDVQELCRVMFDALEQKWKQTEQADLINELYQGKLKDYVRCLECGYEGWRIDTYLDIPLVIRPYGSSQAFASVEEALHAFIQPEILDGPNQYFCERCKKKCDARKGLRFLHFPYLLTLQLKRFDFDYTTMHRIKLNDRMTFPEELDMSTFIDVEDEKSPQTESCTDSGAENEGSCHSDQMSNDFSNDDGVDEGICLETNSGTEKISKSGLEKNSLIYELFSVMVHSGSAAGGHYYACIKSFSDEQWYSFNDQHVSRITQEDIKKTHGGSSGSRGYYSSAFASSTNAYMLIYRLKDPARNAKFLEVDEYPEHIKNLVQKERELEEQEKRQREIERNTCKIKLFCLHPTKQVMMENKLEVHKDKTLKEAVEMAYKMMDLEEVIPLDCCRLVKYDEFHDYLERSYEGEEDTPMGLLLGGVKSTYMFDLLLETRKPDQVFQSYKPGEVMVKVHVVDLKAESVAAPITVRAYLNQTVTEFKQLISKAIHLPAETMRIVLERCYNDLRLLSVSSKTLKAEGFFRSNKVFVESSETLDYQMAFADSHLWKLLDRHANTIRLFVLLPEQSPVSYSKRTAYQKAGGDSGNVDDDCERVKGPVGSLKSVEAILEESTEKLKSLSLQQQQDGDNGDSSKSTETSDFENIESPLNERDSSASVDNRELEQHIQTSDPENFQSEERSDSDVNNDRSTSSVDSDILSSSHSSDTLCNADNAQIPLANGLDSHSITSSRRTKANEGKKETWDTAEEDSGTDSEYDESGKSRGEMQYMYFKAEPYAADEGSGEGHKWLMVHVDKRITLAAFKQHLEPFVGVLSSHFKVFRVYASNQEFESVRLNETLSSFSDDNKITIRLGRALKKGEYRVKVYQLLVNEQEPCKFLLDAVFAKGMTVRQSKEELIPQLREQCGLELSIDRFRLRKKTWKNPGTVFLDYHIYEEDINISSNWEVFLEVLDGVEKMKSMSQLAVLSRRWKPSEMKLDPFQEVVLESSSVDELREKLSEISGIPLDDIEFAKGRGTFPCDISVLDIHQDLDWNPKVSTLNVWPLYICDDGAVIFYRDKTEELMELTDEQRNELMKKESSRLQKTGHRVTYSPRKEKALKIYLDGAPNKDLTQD
# Method in brief: as §1
# [4] = target: T3, USP48 (UniProt Q86UV5)
# T3 sequence (whole entry): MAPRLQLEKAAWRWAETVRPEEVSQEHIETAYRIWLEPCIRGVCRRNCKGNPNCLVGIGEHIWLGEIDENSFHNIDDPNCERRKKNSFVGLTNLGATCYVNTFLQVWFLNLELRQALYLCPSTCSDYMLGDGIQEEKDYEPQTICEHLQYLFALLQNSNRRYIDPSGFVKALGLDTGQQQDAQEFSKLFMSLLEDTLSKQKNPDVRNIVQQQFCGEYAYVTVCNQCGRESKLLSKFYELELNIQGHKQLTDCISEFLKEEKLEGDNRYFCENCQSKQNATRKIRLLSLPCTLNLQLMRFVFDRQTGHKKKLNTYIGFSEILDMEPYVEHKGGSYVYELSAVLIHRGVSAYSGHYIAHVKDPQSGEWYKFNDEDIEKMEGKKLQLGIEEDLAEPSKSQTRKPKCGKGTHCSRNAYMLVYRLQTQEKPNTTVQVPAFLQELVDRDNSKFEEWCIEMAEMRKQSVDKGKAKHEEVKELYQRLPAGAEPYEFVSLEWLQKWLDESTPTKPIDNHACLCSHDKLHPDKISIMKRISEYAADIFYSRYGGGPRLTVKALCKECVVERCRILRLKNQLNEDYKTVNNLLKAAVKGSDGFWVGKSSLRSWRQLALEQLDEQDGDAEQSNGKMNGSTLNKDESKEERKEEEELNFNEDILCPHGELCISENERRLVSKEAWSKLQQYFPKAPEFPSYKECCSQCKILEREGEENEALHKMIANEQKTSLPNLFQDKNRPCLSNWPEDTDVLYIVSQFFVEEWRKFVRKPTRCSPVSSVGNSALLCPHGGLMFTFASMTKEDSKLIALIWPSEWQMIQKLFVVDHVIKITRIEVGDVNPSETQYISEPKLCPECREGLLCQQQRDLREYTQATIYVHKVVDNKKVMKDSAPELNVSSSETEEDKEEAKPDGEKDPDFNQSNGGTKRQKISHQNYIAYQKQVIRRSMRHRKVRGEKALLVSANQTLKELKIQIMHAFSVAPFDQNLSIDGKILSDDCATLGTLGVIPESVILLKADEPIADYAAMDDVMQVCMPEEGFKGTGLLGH
# Method in brief: as §1
# [5] = target: T4, USP5 (UniProt P45974)
# T4 sequence (whole entry): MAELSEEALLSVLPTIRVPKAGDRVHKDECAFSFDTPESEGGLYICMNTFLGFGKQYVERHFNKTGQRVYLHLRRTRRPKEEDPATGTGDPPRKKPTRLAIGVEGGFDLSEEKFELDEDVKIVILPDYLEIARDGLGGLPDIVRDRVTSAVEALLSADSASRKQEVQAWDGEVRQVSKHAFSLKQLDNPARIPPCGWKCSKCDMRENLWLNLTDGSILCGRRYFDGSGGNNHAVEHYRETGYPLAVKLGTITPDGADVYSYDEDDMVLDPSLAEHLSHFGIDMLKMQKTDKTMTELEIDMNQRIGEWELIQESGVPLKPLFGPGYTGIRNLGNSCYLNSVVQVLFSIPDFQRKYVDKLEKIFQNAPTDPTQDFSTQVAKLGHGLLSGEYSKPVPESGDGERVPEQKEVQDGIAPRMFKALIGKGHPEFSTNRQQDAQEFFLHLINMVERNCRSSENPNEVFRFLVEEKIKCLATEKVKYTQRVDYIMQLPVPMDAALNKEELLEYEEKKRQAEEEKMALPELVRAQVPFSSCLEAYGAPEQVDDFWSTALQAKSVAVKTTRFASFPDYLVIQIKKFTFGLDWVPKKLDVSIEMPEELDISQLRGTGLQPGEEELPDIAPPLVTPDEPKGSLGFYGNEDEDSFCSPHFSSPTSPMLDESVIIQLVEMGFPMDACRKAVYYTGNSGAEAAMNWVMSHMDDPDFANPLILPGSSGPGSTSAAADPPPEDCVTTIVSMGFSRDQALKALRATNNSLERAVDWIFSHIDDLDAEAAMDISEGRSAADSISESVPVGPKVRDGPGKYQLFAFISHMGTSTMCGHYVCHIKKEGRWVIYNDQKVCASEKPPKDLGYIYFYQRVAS
# Method in brief: as §1
# [6] = target: USP54 (UniProt Q70EL1)
# Method in brief: as §1
# [7] = target: USP7 (UniProt Q93009)
# Method in brief: as §1
# [8] = target: T5, USP8 (UniProt P40818)
# T5 sequence (whole entry): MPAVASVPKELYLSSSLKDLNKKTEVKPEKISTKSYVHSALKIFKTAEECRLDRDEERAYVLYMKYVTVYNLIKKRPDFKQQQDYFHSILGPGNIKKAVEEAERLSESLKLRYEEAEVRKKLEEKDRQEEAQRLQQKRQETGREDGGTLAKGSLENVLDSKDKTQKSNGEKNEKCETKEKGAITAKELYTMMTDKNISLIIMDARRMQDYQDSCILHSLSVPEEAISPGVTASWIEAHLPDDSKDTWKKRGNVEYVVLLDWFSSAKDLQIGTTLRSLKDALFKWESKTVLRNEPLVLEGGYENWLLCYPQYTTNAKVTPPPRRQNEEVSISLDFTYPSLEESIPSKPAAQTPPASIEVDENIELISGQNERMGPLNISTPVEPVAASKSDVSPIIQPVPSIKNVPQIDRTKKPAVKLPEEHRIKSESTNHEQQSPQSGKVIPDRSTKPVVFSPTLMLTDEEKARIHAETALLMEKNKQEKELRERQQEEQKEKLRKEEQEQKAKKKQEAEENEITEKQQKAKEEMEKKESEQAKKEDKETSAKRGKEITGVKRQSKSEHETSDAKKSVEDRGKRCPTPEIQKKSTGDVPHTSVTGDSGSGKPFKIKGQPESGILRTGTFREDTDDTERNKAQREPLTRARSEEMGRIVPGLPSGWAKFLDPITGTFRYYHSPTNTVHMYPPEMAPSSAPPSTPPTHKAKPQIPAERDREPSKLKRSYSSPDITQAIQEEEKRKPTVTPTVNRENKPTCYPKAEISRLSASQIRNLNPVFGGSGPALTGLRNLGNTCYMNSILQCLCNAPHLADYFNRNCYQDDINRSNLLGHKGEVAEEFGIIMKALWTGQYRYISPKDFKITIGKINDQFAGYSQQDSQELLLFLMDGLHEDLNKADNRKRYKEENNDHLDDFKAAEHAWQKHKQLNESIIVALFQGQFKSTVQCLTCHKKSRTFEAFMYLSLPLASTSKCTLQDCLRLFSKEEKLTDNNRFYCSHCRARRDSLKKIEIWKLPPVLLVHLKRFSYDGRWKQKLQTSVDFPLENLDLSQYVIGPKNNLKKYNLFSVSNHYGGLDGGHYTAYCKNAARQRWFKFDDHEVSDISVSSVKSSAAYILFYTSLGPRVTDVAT
# Method in brief: as §1
# [9] = target: USP9X (UniProt Q93008)
# Method in brief: as §1
# [10] = target: UniProt O00487
# Method in brief: as §1
# Chain of USP46 (P62068 whole entry): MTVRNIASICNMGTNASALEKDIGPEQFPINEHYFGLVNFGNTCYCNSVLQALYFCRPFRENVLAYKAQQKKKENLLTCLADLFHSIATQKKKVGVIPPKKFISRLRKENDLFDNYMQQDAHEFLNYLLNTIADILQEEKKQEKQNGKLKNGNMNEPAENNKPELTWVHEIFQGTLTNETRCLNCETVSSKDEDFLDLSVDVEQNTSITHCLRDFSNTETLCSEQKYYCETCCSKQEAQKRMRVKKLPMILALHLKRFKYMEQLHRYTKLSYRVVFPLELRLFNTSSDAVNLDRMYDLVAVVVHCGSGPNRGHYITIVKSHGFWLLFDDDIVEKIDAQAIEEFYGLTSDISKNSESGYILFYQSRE
# Chain of USP54 (Q70EL1 whole entry): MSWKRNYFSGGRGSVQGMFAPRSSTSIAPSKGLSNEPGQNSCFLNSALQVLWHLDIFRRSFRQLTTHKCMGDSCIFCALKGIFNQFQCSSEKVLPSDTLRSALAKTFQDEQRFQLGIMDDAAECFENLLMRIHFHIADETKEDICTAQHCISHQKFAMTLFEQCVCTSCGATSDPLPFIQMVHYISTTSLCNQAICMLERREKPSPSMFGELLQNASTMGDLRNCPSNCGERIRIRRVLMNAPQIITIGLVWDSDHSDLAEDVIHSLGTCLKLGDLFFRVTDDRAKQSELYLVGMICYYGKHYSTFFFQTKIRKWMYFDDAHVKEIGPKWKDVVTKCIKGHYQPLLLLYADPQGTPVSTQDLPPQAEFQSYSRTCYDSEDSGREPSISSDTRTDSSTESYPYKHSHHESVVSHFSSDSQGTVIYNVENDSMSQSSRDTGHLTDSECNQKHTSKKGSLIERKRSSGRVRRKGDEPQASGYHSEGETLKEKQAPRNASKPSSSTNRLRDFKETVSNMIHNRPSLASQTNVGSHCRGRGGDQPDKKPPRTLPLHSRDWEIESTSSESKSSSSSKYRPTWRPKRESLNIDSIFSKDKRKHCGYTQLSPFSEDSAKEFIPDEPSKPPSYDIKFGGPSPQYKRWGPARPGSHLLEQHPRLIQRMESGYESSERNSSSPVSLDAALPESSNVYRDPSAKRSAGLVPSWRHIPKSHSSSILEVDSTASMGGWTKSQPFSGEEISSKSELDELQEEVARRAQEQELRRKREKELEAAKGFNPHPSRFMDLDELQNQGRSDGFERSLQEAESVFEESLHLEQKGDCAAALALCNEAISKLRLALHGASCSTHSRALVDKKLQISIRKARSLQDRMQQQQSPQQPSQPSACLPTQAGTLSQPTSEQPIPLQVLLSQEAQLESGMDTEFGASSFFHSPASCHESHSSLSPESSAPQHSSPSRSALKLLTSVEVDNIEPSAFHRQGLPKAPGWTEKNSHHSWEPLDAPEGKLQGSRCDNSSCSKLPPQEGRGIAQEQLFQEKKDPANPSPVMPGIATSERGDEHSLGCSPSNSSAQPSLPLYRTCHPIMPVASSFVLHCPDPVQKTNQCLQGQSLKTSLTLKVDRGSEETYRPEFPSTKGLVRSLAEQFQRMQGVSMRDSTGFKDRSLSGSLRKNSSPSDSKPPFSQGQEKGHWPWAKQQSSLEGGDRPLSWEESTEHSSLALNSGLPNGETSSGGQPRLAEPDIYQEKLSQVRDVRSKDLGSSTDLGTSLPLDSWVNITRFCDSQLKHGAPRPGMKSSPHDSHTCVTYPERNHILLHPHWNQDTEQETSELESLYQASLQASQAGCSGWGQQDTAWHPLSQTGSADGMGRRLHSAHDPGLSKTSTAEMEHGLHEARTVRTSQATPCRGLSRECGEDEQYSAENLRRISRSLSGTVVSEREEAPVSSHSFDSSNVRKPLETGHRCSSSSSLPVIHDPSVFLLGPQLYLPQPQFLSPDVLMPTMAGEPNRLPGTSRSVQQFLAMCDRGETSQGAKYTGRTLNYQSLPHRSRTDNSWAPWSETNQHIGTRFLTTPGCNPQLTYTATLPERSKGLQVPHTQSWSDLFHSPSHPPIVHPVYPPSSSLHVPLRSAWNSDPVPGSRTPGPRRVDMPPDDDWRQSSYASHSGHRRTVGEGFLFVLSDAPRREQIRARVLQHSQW
# Chain of USP7 (Q93009 whole entry, looked up): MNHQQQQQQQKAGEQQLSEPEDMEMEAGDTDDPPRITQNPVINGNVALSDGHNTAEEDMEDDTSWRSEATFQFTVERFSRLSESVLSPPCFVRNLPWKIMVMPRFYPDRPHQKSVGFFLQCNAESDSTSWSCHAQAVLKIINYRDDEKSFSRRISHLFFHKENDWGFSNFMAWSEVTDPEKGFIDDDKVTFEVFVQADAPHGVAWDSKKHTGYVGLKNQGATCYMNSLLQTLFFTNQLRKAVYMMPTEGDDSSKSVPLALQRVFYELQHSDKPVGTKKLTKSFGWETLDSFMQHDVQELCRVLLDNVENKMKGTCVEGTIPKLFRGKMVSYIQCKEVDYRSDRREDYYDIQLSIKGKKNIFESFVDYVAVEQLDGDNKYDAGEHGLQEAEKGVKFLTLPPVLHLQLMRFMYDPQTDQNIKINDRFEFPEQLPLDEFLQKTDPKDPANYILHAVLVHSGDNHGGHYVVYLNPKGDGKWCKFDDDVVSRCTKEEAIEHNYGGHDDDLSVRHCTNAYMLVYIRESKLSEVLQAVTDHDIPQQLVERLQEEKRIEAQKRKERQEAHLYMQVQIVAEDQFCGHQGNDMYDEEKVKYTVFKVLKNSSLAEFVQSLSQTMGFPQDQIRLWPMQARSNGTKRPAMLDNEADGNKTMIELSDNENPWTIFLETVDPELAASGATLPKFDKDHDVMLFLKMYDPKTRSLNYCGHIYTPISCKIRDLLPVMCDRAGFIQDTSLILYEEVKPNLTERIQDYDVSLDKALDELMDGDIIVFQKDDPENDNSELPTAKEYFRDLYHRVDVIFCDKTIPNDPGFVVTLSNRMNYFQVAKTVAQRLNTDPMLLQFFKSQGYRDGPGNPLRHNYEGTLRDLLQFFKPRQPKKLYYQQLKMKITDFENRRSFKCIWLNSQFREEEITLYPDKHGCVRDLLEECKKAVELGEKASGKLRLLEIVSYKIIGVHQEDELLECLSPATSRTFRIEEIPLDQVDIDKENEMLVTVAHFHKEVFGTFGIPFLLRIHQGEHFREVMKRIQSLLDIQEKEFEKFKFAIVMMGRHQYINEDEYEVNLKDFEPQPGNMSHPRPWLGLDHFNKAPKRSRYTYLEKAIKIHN
# Chain of UniProt O00487 (O00487 whole entry): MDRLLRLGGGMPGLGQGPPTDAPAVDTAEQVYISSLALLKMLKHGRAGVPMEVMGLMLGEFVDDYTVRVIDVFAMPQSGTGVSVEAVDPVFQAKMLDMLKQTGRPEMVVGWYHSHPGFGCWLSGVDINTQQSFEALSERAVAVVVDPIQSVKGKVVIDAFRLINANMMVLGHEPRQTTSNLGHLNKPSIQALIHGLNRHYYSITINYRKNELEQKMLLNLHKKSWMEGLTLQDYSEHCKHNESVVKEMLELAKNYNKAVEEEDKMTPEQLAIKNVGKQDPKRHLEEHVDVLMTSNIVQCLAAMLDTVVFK
Structure (SMILES),log2 ratio of Biotin-Ahx-Ub-VS probe labelling [1],log2 ratio of Biotin-Ahx-Ub-VS probe labelling [2],log2 ratio of Biotin-Ahx-Ub-VS probe labelling [3],log2 ratio of Biotin-Ahx-Ub-VS probe labelling [4],log2 ratio of Biotin-Ahx-Ub-VS probe labelling [5],log2 ratio of Biotin-Ahx-Ub-VS probe labelling [6],log2 ratio of Biotin-Ahx-Ub-VS probe labelling [7],log2 ratio of Biotin-Ahx-Ub-VS probe labelling [8],log2 ratio of Biotin-Ahx-Ub-VS probe labelling [9],log2 ratio of Biotin-Ahx-Ub-VS probe labelling [10]
CN(Cc1nc2ccccc2[nH]1)C(=O)CCl.Cl,0.698,-0.254,-0.178,-1.14 (active),0.118,-0.517,-1.36 (active),-0.0998,-0.057,-0.00224
Cc1c(C#N)c(NC(=O)CCl)n(Cc2ccco2)c1C,0.0887,-0.16,-0.217,-0.398,-0.329,-0.38,-0.563,-0.000142,-0.241,-0.177
C#Cc1cccc(NC(=O)CCl)c1,0.466,-0.0515,-0.468,-0.362,-0.268,-0.249,-0.56,-0.179,-0.146,-0.148
